Laboratory results reported in PubChem BioAssay (EPA / NIEHS).
Results filed as inconclusive are left out. Calls of active or inactive are those of the source. Rule for the calls, unless noted: active = hit-call score of the fitted dose curve at least 0.9, where 1 is the maximum; inconclusive = response in the unintended direction; inactive = score below 0.9.

Target: human Peroxisome Proliferator-activated Receptor delta (PPARd), PPARD (gene 5467) (UniProt Q03181)
Experiment: ATG_PPARd_TRANS: Attagene TRANS-FACTORIAL HepG2 Assay for human Peroxisome Proliferator-activated Receptor delta (PPARd) (AID 2283002)
Details: not given
In short: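 HepG2 cells transiently transfected with GAL4-UAS multiplexed reporter units driven by exogenous chimeric NR-GAL4 proteins; 24 h compound exposure. Reporter mRNA measured by RT-PCR, 6-FAM primer extension, HpaI digestion and capillary electrophoresis; gain of signal fitted relative to DMSO.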

Sequence of human Peroxisome Proliferator-activated Receptor delta (PPARd), PPARD (gene 5467) (Q03181 whole entry, looked up): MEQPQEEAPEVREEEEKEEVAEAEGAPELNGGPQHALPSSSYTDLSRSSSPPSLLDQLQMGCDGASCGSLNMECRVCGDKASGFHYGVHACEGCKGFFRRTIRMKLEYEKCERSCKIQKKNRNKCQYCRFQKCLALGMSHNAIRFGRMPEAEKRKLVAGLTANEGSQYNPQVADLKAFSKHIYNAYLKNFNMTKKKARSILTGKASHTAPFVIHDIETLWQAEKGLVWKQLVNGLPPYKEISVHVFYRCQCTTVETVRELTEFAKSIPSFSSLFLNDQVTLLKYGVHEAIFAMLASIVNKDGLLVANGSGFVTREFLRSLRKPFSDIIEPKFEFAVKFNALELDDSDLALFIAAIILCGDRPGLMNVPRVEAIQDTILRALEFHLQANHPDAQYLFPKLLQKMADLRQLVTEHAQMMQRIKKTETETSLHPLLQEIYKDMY

| Compound | AC50 | outcome |
| --- | --- | --- |
| Clc1ccc2c(c1)C(N1CCNCC1)=Nc1ccccc1O2 | 52.9 µM (active) | – |
| O=Cc1ccc(Cl)c([N+](=O)[O-])c1 | – | inactive |
| COc1cc2ncnc(Nc3cccc(Cl)c3)c2cc1OC | – | inactive |
| O=C1CCCCCCCCCCCCCCO1 | 179 µM (active) | – |
| O=C(O)CN(CCN(CC(=O)O)CC(=O)O)CCN(CC(=O)O)CC(=O)O | – | inactive |
| CC1CCC(C(C)CS)CC1S (centres undefined) | – | inactive |
| O=c1cc(-c2ccccc2)oc2cc(O)cc(O)c12 | – | inactive |
| O=C[C@H](O)[C@H](O)[C@H](O)CO | – | inactive |
| CCCCCCCCC | – | inactive |
| C[C@H]1C[C@@H]2[C@H]([C@@H](O)C[C@@]3(C)[C@H]2CC[C@]3(O)C(=O)CO)[C@@]2(C)C=CC(=O)C=C12 | – | inactive |
| CCn1c2ccccc2c2cc(N)ccc21 | – | inactive |
| C=CC(C)(O)CCC=C(C)CCC=C(C)C (centres undefined) | – | inactive |
| CC(C=O)Cc1ccc(C(C)C)cc1 (centres undefined) | – | inactive |
| NCCNCCN | – | inactive |
| C#C[C@]1(O)CC[C@H]2[C@@H]3CCC4=Cc5oncc5C[C@]4(C)[C@H]3CC[C@@]21C | – | inactive |
| Cc1ccc(Nc2ccc(O)c3c2C(=O)c2ccccc2C3=O)cc1 | – | inactive |
| O=C1CCCCCCCCCCOCCCCO1 | – | inactive |

| Compound | AC50 | outcome |
| --- | --- | --- |
| CC(C)(COC(=O)c1ccccc1)COC(=O)c1ccccc1 | – | inactive |
| NCCCN1CCOCC1 | – | inactive |
| CCCc1c(OCCCOc2ccc(OCC(=O)O)cc2)ccc(C(C)=O)c1O | 0.0841 µM (active) | – |
| C=C(C)C(=O)O[C@H]1C[C@@H]2CC[C@@]1(C)C2(C)C | – | inactive |
| COC(=O)Cc1cccc2ccccc12 | – | inactive |
| c1ccc2c(c1)c1cccc3ccc4cccc2c4c31 | – | inactive |
| CNCCCC12CCC(c3ccccc31)c1ccccc12 | – | inactive |
| Nc1cc([N+](=O)[O-])ccc1O | – | inactive |
| CC1(C)CCC(C)(C)c2cc(C(=O)Nc3ccc(C(=O)O)cc3)ccc21 | – | inactive |
| Cc1ccc2sc3cccc(C)c3c2c1 | – | inactive |
| O=C(OCc1ccccc1)C(=O)OCc1ccccc1 | – | inactive |
| CCCCCC(CO)CCC (centres undefined) | – | inactive |
| Clc1cccc(Cl)n1 | – | inactive |
| CCCCC(CC)COC(=O)/C=C\C(=O)OCC(CC)CCCC (centres undefined) | – | inactive |
| CC1(C)C(=O)N(Br)C(=O)N1Cl | – | inactive |
| O=S(=O)(O)c1cccc2c(S(=O)(=O)O)cccc12 | – | inactive |
| Cc1ccc2n[nH]nc2c1 | – | inactive |

Read-out: Intercellular Adhesion Molecule 1 (ICAM1), ICAM1 (gene 3383)
Experiment: BSK_3C_ICAM1: BioMAP Diversity Plus: 3C Assay for Intercellular Adhesion Molecule 1 (ICAM1) Biomarker Activity (AID 2283003; active = hit-call score of the fitted dose curve at least 0.9, where 1 is the maximum; inactive = score below 0.9)
Details: primary human endothelial cells (HUVEC); actives raise or lower the signal
In short: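 Human vascular endothelial primary cells, 3C conditions, 24 h treatment. ICAM-1 by ELISA.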

| Compound | AC50 | outcome |
| --- | --- | --- |
| O=C1CCCCCCCCCCCCCCO1 | 28.6 µM (active) | – |
| CC1CCC(C(C)CS)CC1S (centres undefined) | 27.4 µM (active) | – |
| C[C@H]1C[C@@H]2[C@H]([C@@H](O)C[C@@]3(C)[C@H]2CC[C@]3(O)C(=O)CO)[C@@]2(C)C=CC(=O)C=C12 | – | inactive |
| CCn1c2ccccc2c2cc(N)ccc21 | – | inactive |
| NCCNCCN | – | inactive |
| C#C[C@]1(O)CC[C@H]2[C@@H]3CCC4=Cc5oncc5C[C@]4(C)[C@H]3CC[C@@]21C | – | inactive |
| Cc1ccc(Nc2ccc(O)c3c2C(=O)c2ccccc2C3=O)cc1 | – | inactive |
| CC(C)(COC(=O)c1ccccc1)COC(=O)c1ccccc1 | – | inactive |
| C=C(C)C(=O)O[C@H]1C[C@@H]2CC[C@@]1(C)C2(C)C | 28.8 µM (active) | – |
| c1ccc2c(c1)c1cccc3ccc4cccc2c4c31 | – | inactive |
| Nc1cc([N+](=O)[O-])ccc1O | – | inactive |
| CCCCC(CC)COC(=O)/C=C\C(=O)OCC(CC)CCCC (centres undefined) | – | inactive |
| Cc1ccc2n[nH]nc2c1 | – | inactive |

Target: Retinoic acid receptor alpha (Homo sapiens) (UniProt P10276)
Experiment: ATG_RARa_TRANS: Attagene TRANS-FACTORIAL HepG2 Assay for human Retinoic Acid Receptor alpha (RARa) (AID 2283005)
Details: not given
In short: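 HepG2 transiently transfected with multiplex GAL4-UAS reporter units including a human RARa–GAL4 chimera; 24 h compound exposure. Reporter mRNA quantified by RT-PCR, 6-FAM labeling and capillary electrophoresis; gain of signal versus DMSO.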

Sequence of Retinoic acid receptor alpha (Homo sapiens) (P10276 whole entry, looked up): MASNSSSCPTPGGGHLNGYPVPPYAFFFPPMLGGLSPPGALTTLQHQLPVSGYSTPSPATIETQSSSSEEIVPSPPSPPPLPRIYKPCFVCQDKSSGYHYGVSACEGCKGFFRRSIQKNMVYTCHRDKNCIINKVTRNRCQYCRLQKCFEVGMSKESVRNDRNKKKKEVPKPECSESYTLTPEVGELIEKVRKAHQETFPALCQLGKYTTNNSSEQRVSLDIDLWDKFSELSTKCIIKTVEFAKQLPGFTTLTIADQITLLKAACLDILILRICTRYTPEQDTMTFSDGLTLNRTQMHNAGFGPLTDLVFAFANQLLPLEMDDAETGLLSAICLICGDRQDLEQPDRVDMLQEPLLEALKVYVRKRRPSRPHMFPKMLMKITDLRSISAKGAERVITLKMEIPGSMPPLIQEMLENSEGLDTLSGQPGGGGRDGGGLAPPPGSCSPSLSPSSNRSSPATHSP

| Compound | outcome |
| --- | --- |
| O=C(O)CN(CCN(CC(=O)O)CC(=O)O)CCN(CC(=O)O)CC(=O)O | inactive |
| O=c1cc(-c2ccccc2)oc2cc(O)cc(O)c12 | inactive |
| O=C[C@H](O)[C@H](O)[C@H](O)CO | inactive |
| O=C1CCCCCCCCCCOCCCCO1 | inactive |
| CCCCCC(CO)CCC (centres undefined) | inactive |
| CC1(C)C(=O)N(Br)C(=O)N1Cl | inactive |

Read-out: not listed separately
Experiment: BSK_3C_Proliferation: Cell Proliferation Assessment in the BioMAP Diversity Plus: 3C Assay (AID 2283006; active = hit-call score of the fitted dose curve at least 0.9, where 1 is the maximum; inactive = score below 0.9;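 for AC50: potency may reflect either rise or fall in cell number versus DMSO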)
Details: primary human endothelial cells (HUVEC)
In short: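 Proliferation of human vascular endothelial primary cells after 48 h dosing, quantified as SRB-stained protein at 560 nm relative to DMSO.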

| Compound | AC50 | outcome |
| --- | --- | --- |
| O=C1CCCCCCCCCCCCCCO1 | 20 µM (active) | – |
| CC1CCC(C(C)CS)CC1S (centres undefined) | 25.7 µM (active) | – |
| C[C@H]1C[C@@H]2[C@H]([C@@H](O)C[C@@]3(C)[C@H]2CC[C@]3(O)C(=O)CO)[C@@]2(C)C=CC(=O)C=C12 | – | inactive |
| CCn1c2ccccc2c2cc(N)ccc21 | 13.3 µM (active) | – |
| NCCNCCN | – | inactive |
| C#C[C@]1(O)CC[C@H]2[C@@H]3CCC4=Cc5oncc5C[C@]4(C)[C@H]3CC[C@@]21C | 20 µM (active) | – |
| Cc1ccc(Nc2ccc(O)c3c2C(=O)c2ccccc2C3=O)cc1 | – | inactive |
| CC(C)(COC(=O)c1ccccc1)COC(=O)c1ccccc1 | 22.2 µM (active) | – |
| C=C(C)C(=O)O[C@H]1C[C@@H]2CC[C@@]1(C)C2(C)C | 8.38 µM (active) | – |
| c1ccc2c(c1)c1cccc3ccc4cccc2c4c31 | – | inactive |
| Nc1cc([N+](=O)[O-])ccc1O | – | inactive |
| CCCCC(CC)COC(=O)/C=C\C(=O)OCC(CC)CCCC (centres undefined) | – | inactive |
| Cc1ccc2n[nH]nc2c1 | – | inactive |

Target: Peroxisome proliferator-activated receptor gamma (Homo sapiens) (UniProt P37231)
Experiment: ATG_PPARg_TRANS: Attagene TRANS-FACTORIAL HepG2 Assay for human Peroxisome Proliferator-activated Receptor-gamma (PPARg) (AID 2283007)
Details: not given
In short: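 HepG2 cells transiently transfected with multiplexed GAL4-UAS reporter units and exogenous chimeric NR-Gal4 proteins; reporter mRNA quantified after 24 h compound exposure by RT-PCR, fluorescent labelling, HpaI digestion and capillary electrophoresis; gain-of-signal fitted versus DMSO baseline.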

Sequence of Peroxisome proliferator-activated receptor gamma (Homo sapiens) (P37231 whole entry, looked up): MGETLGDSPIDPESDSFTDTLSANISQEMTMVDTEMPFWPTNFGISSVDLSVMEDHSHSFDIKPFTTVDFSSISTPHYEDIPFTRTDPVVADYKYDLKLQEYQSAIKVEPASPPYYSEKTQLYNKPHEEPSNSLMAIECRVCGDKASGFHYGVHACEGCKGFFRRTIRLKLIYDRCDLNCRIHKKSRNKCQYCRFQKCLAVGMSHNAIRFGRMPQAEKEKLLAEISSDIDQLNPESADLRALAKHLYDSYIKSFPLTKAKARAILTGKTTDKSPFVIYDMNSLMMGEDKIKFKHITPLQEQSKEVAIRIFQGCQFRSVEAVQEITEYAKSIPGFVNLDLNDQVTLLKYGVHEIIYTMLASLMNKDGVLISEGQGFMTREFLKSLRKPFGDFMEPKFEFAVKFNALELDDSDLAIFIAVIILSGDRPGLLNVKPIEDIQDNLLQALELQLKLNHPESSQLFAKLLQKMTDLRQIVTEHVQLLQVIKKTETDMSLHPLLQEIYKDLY

| Compound | outcome | AC50 |
| --- | --- | --- |
| Clc1ccc2c(c1)C(N1CCNCC1)=Nc1ccccc1O2 | inactive | – |
| O=Cc1ccc(Cl)c([N+](=O)[O-])c1 | – | 100 µM (active) |
| COc1cc2ncnc(Nc3cccc(Cl)c3)c2cc1OC | inactive | – |
| O=C1CCCCCCCCCCCCCCO1 | – | 60.1 µM (active) |
| O=C(O)CN(CCN(CC(=O)O)CC(=O)O)CCN(CC(=O)O)CC(=O)O | inactive | – |
| CC1CCC(C(C)CS)CC1S (centres undefined) | – | 41 µM (active) |
| O=C[C@H](O)[C@H](O)[C@H](O)CO | inactive | – |
| CCCCCCCCC | inactive | – |
| CCn1c2ccccc2c2cc(N)ccc21 | – | 22.9 µM (active) |
| C=CC(C)(O)CCC=C(C)CCC=C(C)C (centres undefined) | – | 32.6 µM (active) |
| CC(C=O)Cc1ccc(C(C)C)cc1 (centres undefined) | inactive | – |
| NCCNCCN | inactive | – |
| C#C[C@]1(O)CC[C@H]2[C@@H]3CCC4=Cc5oncc5C[C@]4(C)[C@H]3CC[C@@]21C | inactive | – |
| Cc1ccc(Nc2ccc(O)c3c2C(=O)c2ccccc2C3=O)cc1 | inactive | – |
| O=C1CCCCCCCCCCOCCCCO1 | – | 59.3 µM (active) |
| CC(C)(COC(=O)c1ccccc1)COC(=O)c1ccccc1 | inactive | – |
| CCCc1c(OCCCOc2ccc(OCC(=O)O)cc2)ccc(C(C)=O)c1O | – | 0.195 µM (active) |
| C=C(C)C(=O)O[C@H]1C[C@@H]2CC[C@@]1(C)C2(C)C | inactive | – |
| COC(=O)Cc1cccc2ccccc12 | – | 66.5 µM (active) |
| CNCCCC12CCC(c3ccccc31)c1ccccc12 | inactive | – |
| Nc1cc([N+](=O)[O-])ccc1O | inactive | – |
| CC1(C)CCC(C)(C)c2cc(C(=O)Nc3ccc(C(=O)O)cc3)ccc21 | – | 100 µM (active) |
| O=C(OCc1ccccc1)C(=O)OCc1ccccc1 | inactive | – |
| CCCCCC(CO)CCC (centres undefined) | inactive | – |
| Clc1cccc(Cl)n1 | inactive | – |
| CCCCC(CC)COC(=O)/C=C\C(=O)OCC(CC)CCCC (centres undefined) | – | 4.7 µM (active) |
| CC1(C)C(=O)N(Br)C(=O)N1Cl | inactive | – |
| Cc1ccc2n[nH]nc2c1 | inactive | – |
